Data on 38 compounds can be found in PubChem BioAssay.

Values without a mark were called inactive. Results filed as inconclusive are left out. The source made the active and inactive calls.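 Rule for the calls, unless noted: active = GFP response above 150% of the DMSO level; inconclusive = fewer than 70 events counted for a yeast strain; inactive = the rest.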

Experiment [1] is described as follows: modulators of MEP2-GFP levels in yeast, primary screen, S. cerevisiae, multiplex flow cytometry (AID 1867;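 active = GFP response, as percent of the DMSO control, above the screen-wide mean plus 3 SD, about 139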;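 note: median GFP channel fluorescence of barcode-gated MEP2-GFP cells measured by flow cytometry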). To be noted: S. cerevisiae MEP2-GFP strain, 3 h, at 10 µM, active compounds read high.
The nature of experiment [2]: modulators of AGP1-GFP expression in yeast TOR pathway, primary screen, cell-based, multiplex flow cytometry, S. cerevisiae (AID 1887;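 active = GFP signal above the screen-wide mean plus 3 SD, that is over about 124.5% of the solvent control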;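 note: AGP1-GFP fusion strain of S. cerevisiae within a five-strain barcoded multiplex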). To be noted: 3 h, at 10 µM, active compounds read high. A general note: A flow cytometer gives signals particle by particle.
The nature of experiment [3]: modulators of MEP2-GFP levels in yeast, confirmation, S. cerevisiae, flow cytometry GFP, cherry picks (AID 2272;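 active = GFP response above 150% of the DMSO control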;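 note: ratio of well signal to plate DMSO mean so 100% equals DMSO level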). The settings on record: S. cerevisiae MEP2-GFP strain, 3 h, at 10 µM, active compounds read high.
A short description of experiment [4]: AGP1-GFP expression modulators, hit retest, confirmation, cell-based, flow cytometry, S. cerevisiae, cherry picks (AID 2273).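 Note: median GFP channel fluorescence over the whole cell population gate.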 The settings on record: S. cerevisiae AGP1-GFP strain, 3 h, at 10 µM.

In the case of `[N-]=[N+]=NC1C[C@H](n2ccc(=O)[nH]c2=O)O[C@@H]1CO` (stereo not given in full), the GFP response vs DMSO in experiment [1] is 99.9%. The GFP response, % of DMSO in experiment [2] is 104%. Consider `NCCc1c[nH]c2ccc(F)cc12`, for which the GFP response vs DMSO in experiment [1] was 103%. Besides, in experiment [2], the GFP response, % of DMSO was 100%. For `CC(=O)C1=C(C)OC(N)=C(C(=O)OC(C)C)C12C(=O)Nc1ccccc12` (stereo not given), in that order: 105% and 101%. Take `CC(C)(C)NCC(O)c1cc(Cl)c(N)c(Cl)c1` (stereo not given): in experiment [1], the GFP response vs DMSO is 102%. The GFP response, % of DMSO in experiment [2] is 91.4%. `C#CCOc1cc(C2C3=C(COC3=O)Nc3cc4c(cc32)OCO4)ccc1OC` (stereo not given): the GFP response vs DMSO in experiment [3] was 117%. In addition, the GFP response, % of DMSO in experiment [4] is 103%. Take `O=C1NC(=O)N(CCc2ccc(F)cc2)C(=O)/C1=C/c1cccs1`: the GFP response vs DMSO in experiment [3] is 94.4%. For the same compound, the GFP response, % of DMSO in experiment [4] is 101%. `CCN(CC)c1ccc(/C=C/[N+](=O)[O-])cc1`: in experiment [3], the GFP response vs DMSO was 108%. Besides, in experiment [4], the GFP response, % of DMSO is 96.7%. For `O=c1oc2ccccc2c(O)c1[C@H]1c2ccc(O)cc2Oc2c1c(=O)oc1ccccc21`, in that order: 102% and 90.4%. Regarding `CCOC(=O)c1cncn1C(C)c1ccccc1` (stereo not given), the GFP response, % of DMSO in experiment [2] was 95%.

As for `Nc1ccc2ccc3cccc[n+]3c2c1`, in experiment [3], the GFP response vs DMSO was 257% (active). In experiment [4], the GFP response, % of DMSO was 110%. The matching figures for `CN1CCN(c2ccc([N+](=O)[O-])c(Sc3ccccn3)c2)CC1`: 105% and 98%. For `O=C1NC(=O)N(Cc2ccco2)C(=O)/C1=C/c1ccc(-c2cccc([N+](=O)[O-])c2)o1`, in that order: 94.7% and 90.9%. For the compound `CCN1CC2(COC(=O)c3ccccc3N)CCC(OC)C34C5CC6C(OC)CC(O)(C5C6OC)C(O)(C(OC)C23)C14` (stereo not given), the GFP response vs DMSO in experiment [1] is 120%. `CN1C(=O)C(=Cc2ccc(SC3CCCCC3)o2)C(=O)N(C)C1=O`: in experiment [3], the GFP response vs DMSO was 98.8%. Besides, the GFP response, % of DMSO in experiment [4] was 101%. Take `O=c1[nH]c(=O)n(Cc2ccc(F)cc2)c(O)c1C=NCCN1CCCCC1`: in experiment [3], the GFP response vs DMSO is 101%. Also, the GFP response, % of DMSO in experiment [4] is 102%. For `O=C1NC(=O)N(CCc2ccc(F)cc2)C(=O)/C1=C/c1ccco1`, in that order: 94.4% and 99.8%.

As for `CC12CN3CC(C)(CN(C1)C3c1cccnc1)C2=O` (stereo not given), in experiment [1], the GFP response vs DMSO is 117%. In the case of `O=C1NC(=S)NC(=O)C1=Cc1ccc2c(c1)CCN2CCCCl`, the GFP response vs DMSO in experiment [3] is 103%. The GFP response, % of DMSO in experiment [4] is 87.8%.

On to `CCOC(=O)C1=C(C)OC(N)=C(C(=O)OCC)[C@@]12C(=O)N(CC(N)=O)c1ccccc12`, for which, in experiment [1], the GFP response vs DMSO was 120%. Take `N#CC(C#N)=Cc1ccc(N2CCCC2)cc1`: the GFP response vs DMSO in experiment [3] was 112%. The GFP response, % of DMSO in experiment [4] was 109%. For `O=C1NC(=O)N(Cc2ccco2)C(=O)/C1=C\c1ccc(-c2ccc(F)cc2)o1`, in that order: 99.3% and 100%. Take `CC(C)[C@@]1(NC(=O)[C@@H]2C[C@@H]3c4cccc5[nH]cc(c45)C[C@H]3N(C)C2)O[C@@]2(O)[C@@H]3CCCN3C(=O)[C@H](Cc3ccccc3)N2C1=O`: the GFP response vs DMSO in experiment [1] is 132%. As for `Cc1cccn2c(NCC3CCCO3)c(C(C)C)nc12` (stereo not given), the GFP response vs DMSO in experiment [3] is 104%. In addition, in experiment [4], the GFP response, % of DMSO was 105%. For `Nc1ccc(N=Nc2ccccc2)cc1`, in that order: 103% and 93.4%. The matching figures for `O=C1NC(=O)N(CCC2=CCCCC2)C(=O)/C1=C/c1cccs1`: 96.2% and 84%. Regarding `O=c1[nH]c(=S)n(-c2ccccc2)c(O)c1/C=N/N1CCOCC1`, in experiment [3], the GFP response vs DMSO was 99%. Moreover, the GFP response, % of DMSO in experiment [4] is 99.8%. The matching figures for `CCN(CC)c1ccc(C=C2C(=O)NC(=S)NC2=O)cc1`: 95.2% and 100%. Regarding `Cc1ccc(N2C(=O)NC(=O)/C(=C\c3cn(CC(=O)O)c4ccccc34)C2=O)cc1`, the GFP response vs DMSO in experiment [3] was 100%. Moreover, in experiment [4], the GFP response, % of DMSO is 98.9%.

In the case of `COc1cc(/C=C/C(=O)c2c(O)n(CCc3ccccc3)c(=O)[nH]c2=O)ccc1O`, in experiment [3], the GFP response vs DMSO was 98.8%. Also, the GFP response, % of DMSO in experiment [4] was 102%. For `CCOC(=O)C(C)Oc1cc(C)cc2oc(=O)c3c(c12)CCCC3` (stereo not given), the GFP response vs DMSO in experiment [1] was 116%.

In the case of `CCNC(=O)[C@H]1O[C@@H](n2cnc3c(N)ncnc32)[C@H](O)[C@@H]1O`, in experiment [1], the GFP response vs DMSO was 115%. In addition, the GFP response, % of DMSO in experiment [2] is 91.5%. For `N#CC(C#N)=NNc1ccc(-n2ccc(C(F)(F)F)n2)cc1`, in experiment [3], the GFP response vs DMSO was 114%. Moreover, in experiment [4], the GFP response, % of DMSO was 102%. The matching figures for `O=C1NC(=O)N(c2ccccc2)C(=O)/C1=C/c1ccc(Sc2ccccc2)o1`: 108% and 91.7%. With `O=C1NC(=O)N(c2ccccc2)C(=O)/C1=C\c1ccc([N+](=O)[O-])o1`, the GFP response vs DMSO in experiment [3] was 108%. Besides, the GFP response, % of DMSO in experiment [4] is 104%. With `Cc1ccc(/C=C2\C(=O)NC(=O)N(CC3CCCO3)C2=O)s1` (stereo not given), the GFP response vs DMSO in experiment [3] is 92%. Besides, the GFP response, % of DMSO in experiment [4] was 92.1%. The matching figures for `CCCCn1c(=O)c(C(=O)Nc2ccsc2C(=O)OC)c(O)c2ccccc21`: 101% and 102%. The matching figures for `O=C1NC(=O)C(=Cc2ccc(Sc3ccccc3)o2)C(=O)N1`: 92% and 83.6%.

`O=[N+]([O-])c1ccc(N2CCNCC2)cc1Sc1ccccn1`: the GFP response vs DMSO in experiment [3] is 97.8%. In experiment [4], the GFP response, % of DMSO was 97.2%.
